Results reported in the supplement of paper PMC10720658.
± gives the standard deviation of the averaged measurements.

System: AEK1 (Tb927.3.2440)
Assay: percent reduction in TR-FRET probe signal relative to DMSO control; higher = stronger displacement of ATP-site probe (binding)
Settings: 1 µM; incubation time 1 h

| SMILES | percent reduction in TR-FRET probe signal [%] |
| --- | --- |
| Cn1cc(-c2ccc3ncc(Cc4ccc5ncccc5c4)n3n2)cn1 | 4.34 ± 8.7 |
| Cl.Cl.OC(c1cc(-c2ccc(Cl)cc2)nc2ccccc12)C1CCCCN1 (configuration not stated) [Vacquinol-1] | -5.59 ± 3.7 |
| CCOC(=O)c1cnc2ccc(-c3cncc(NS(=O)(=O)c4ccccc4)c3)cn12 | -3.6 ± 8.8 |
| O=C(Nc1ccccc1C(=O)NC1CCCCNC1=O)c1cc2ccccc2s1 (configuration not stated) | -0.533 ± 1.2 |
| CCc1cncnc1N1CCN(Cc2nc3cc(C(F)(F)F)ccc3[nH]2)CC1 | -7.37 ± 13 |
| CNC(=O)c1ccccc1Sc1ccc2c(/C=C/c3ccccn3)n[nH]c2c1 [Axitinib] | 52.4 ± 18 |
| Oc1cc(O)cc(/C=C/c2ccc(O)c(O)c2)c1 [Piceatannol] | 44.1 ± 8 |
| CC[C@@H]1C(=O)N(C)c2cnc(Nc3ccc(C(=O)N[C@H]4CC[C@H](N5CCN(CC6CC6)CC5)CC4)cc3OC)nc2N1C(C)C [Volasertib (BI 6727)] | 4.92 ± 1.3 |
| N#CCNC(=O)c1ccc(-c2ccnc(Nc3ccc(N4CCOCC4)cc3)n2)cc1 | 16.3 ± 16 |
| CS(=O)(=O)N1CCN(Cc2cc3nc(-c4cccc5[nH]ncc45)nc(N4CCOCC4)c3s2)CC1 | 4.23 ± 8.1 |
| CC1(C)CNc2cc(NC(=O)c3cccnc3NCc3ccncc3)ccc21.O=P(O)(O)O.O=P(O)(O)O [Motesanib Diphosphate (AMG-706)] | 2.79 ± 7.6 |
| CC(C)(O)CC(=O)NCCn1ccc2ncnc(Nc3ccc(Oc4cccc(C(F)(F)F)c4)c(Cl)c3)c21 | -2.36 ± 7.6 |
